The nature of assay [1]: qHTS assay for measurement of the activity of small molecule inhibitors on Zika virus induced Caspase-3 activity in human astrocytoma cells (AID 1224859). In a few lines: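 Human SNB-19 astrocytoma cells in RPMI 1640 with 10% FBS receive compound one hour ahead of Zika virus at 2 FFU/cell. After 6 h infection, caspase-3/7 activity is detected by Caspase-Glo luminescence.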
Background: Quantitative high-throughput screening tests each substance at several concentrations.

A short description of assay [2]: qHTS assay to identify small molecule inhibitors of chordoma cells - UCH-1 (AID 1259355). Note: nearly all actives have a fitted effect of over 55% in size. In a few lines:
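A 48hr growth-inhibition format: each drug tested at 15 concentrations together with added auranofin, camptothecin, doxorubicin, rubitecan and topotecan, with cell viability quantified as CellTiter-Glo luminescence.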

A short description of assay [3]: qHTS assay to identify small molecule inhibitors of chordoma cells - UCH-2 (AID 1259356). Note: series mostly up to about 46 µM.
A short description of assay [4]: P-glycoprotein substrates identified in KB-8-5-11 adenocarcinoma cell line, qHTS therapeutic library screen (AID 1346987). Note: series mostly up to about 44 µM; nearly all actives have a fitted effect of over 65% in size. In a few lines: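 Compounds are pinned in dose-response onto KB-8-5-11 cells (500 cells/well, colchicine-free medium) and left 72 h at 37 degree C. CellTiter-Glo luminescence then yields AC50 values.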
Assay [5] in a line: NS1 protein of Zika virus - qHTS assay to identify small molecule inhibitors in human HEK 293 cells (AID 1347053). Note: series mostly up to about 46 µM; nearly all actives have a fitted effect of over 55% in size. Put shortly: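 TR-FRET signal from two anti-ZIKV NS1 antibodies quantified NS1 in HEK 293 cells 24 h after MR766 infection at MOI = 0.5; compounds were added 1 h before virus. Uninfected cells and infected cells defined the NS1 normalization range.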
A short description of assay [6]: qHTS of pediatric cancer cell lines to identify multiple opportunities for drug repurposing: Primary screen for TC32 cells (AID 1347089). Note: nearly all actives have a fitted effect of over 60% in size. In a few lines:
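qHTS, TC32, 48 h drug treatment, CellTiter-Glo luminescence as a proxy for metabolically active cells; primary top concentration 46 µM (MIPE 11-pt, NPC 8-pt); confirmatory 11-pt.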

The nature of assay [7]: qHTS of pediatric cancer cell lines to identify multiple opportunities for drug repurposing: Primary screen for A673 cells (AID 1347092). Note: nearly all actives have a fitted effect of over 45% in size. Note: potency is the fitted concentration of half-maximal effect. In a few lines:
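Luminescence from CellTiter-Glo, taken after 15 min at room temperature, served as the proxy for metabolically active cells following 48 h treatment. Both potency and efficacy were taken from curves fitted to the titration data.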

Assay [8] can be described thus: qHTS of pediatric cancer cell lines to identify multiple opportunities for drug repurposing: Primary screen for SK-N-MC cells (AID 1347093). Note: series mostly up to about 46 µM. In a few lines: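 Metabolically active cells were quantified by ATP-dependent luminescence (CellTiter-Glo, 15 min at room temperature) following 48 h treatment. Cells had been plated at 500-1,000 per well and settled for 5 h beforehand.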

Assay [9] can be described thus: qHTS of pediatric cancer cell lines to identify multiple opportunities for drug repurposing: Primary screen for BT-37 cells (AID 1347094). Note: series mostly up to about 57 µM. In a few lines:
(§1)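 Viability was measured as metabolically active cells after 48 hours of treatment, read by CellTiter-Glo luminescence. Compounds were tested at multiple final concentrations, giving concentration-response curves.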

A short description of assay [10]: qHTS of pediatric cancer cell lines to identify multiple opportunities for drug repurposing: Primary screen for SJ-GBM2 cells (AID 1347091). Note: potency is the fitted concentration of half-maximal effect. In a few lines: (§2)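 Eight- or eleven-point concentration series, 48 h treatment at 37 degrees C in growth media; readout CellTiter-Glo luminescence. Potency and efficacy were taken from the concentration-response curves.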
A short description of assay [11]: qHTS of pediatric cancer cell lines to identify multiple opportunities for drug repurposing: Primary screen for NB-EBc1 cells (AID 1347095). Note: potency is the fitted concentration of half-maximal effect. Put shortly:
as §1

The nature of assay [12]: qHTS of pediatric cancer cell lines to identify multiple opportunities for drug repurposing: Primary screen for DAOY cells (AID 1347090). Note: series mostly up to about 46 µM; nearly all actives have a fitted effect of over 55% in size. Put shortly:
as §2

Results filed as inconclusive are left out. Activity calls are given as the source filed them. Calls come from the whole dose curve; as a rule, active = well fitted curve in the direction sought with a large enough effect; inconclusive = small, poorly fitted or top-dose-only effect, or another doubt; inactive = no such curve, though single readings can be large; an effect the other way counts as inactive or inconclusive.

`O=C(Nc1cccc(C2=NCCN2)c1)Nc1cccc(C2=NCCN2)c1`: the call in assay [1] was inactive. The Potency entry in [2], in [3], in [4], in assay [5], in assay [6] and in assay [7] was “inactive” throughout. In addition, the Potency entry in assay [8] and in assay [9] was “inactive” each time.
Regarding `CCc1cc(Cl)c(OC)c(C(=O)NC[C@@H]2CCCN2CC)c1O`, in assay [1], the outcome was inactive. The Potency entry in assay [2], in [3], in assay [4], in [5], in assay [6] and in assay [10] was “inactive” each time. Further, the Potency entry in assay [7], in assay [8] and in assay [9] was “inactive” each time.
Consider `Cc1ccc(S(=O)(=O)NC(=O)NC2CCCC2)cc1`, for which, in assay [1], the result was inactive. Further, the Potency result in [2], in assay [3], in assay [4], in assay [5], in assay [6] and in [10] was “inactive” throughout. The Potency result in assay [7], in assay [8], in assay [9] and in [11] was “inactive” in each case.
In the case of `Nc1ccc(S(=O)(=O)Nc2cnc3ccccc3n2)cc1`, in assay [1], the result was inactive. The Potency entry in assay [2], in [3], in [4], in assay [5], in [6] and in [10] was “inactive” throughout. Also, the Potency result in assay [7], in assay [8], in assay [9] and in assay [11] was “inactive” throughout.
On to `OC1C(O)C(O)C(O)C(O)C1O` (stereo unspecified), for which the molecule was classed as inactive in assay [1]. In addition, the Potency entry in assay [2], in assay [3], in [4], in [5], in [6] and in assay [10] was “inactive” throughout. For the same molecule, the Potency entry in [7], in [9] and in assay [11] was “inactive” in each case.
As for `C[C@H]1[C@H]2CC[C@H]3[C@@H]4CC=C5C[C@@H](N(C)C)CC[C@]5(C)[C@H]4CC[C@]23CN1C`, the molecule was called inactive in assay [1]. The Potency entry in assay [2], in assay [3], in [4], in assay [5], in [6] and in assay [12] was “inactive” in each case. Also, in assay [11], the Potency result was “inactive”.
For `O=C1C(O)=C(O)C(=O)C(O)=C1O`, in assay [1], the outcome was inactive. Moreover, the Potency result in [2], in [3], in assay [4], in assay [5], in assay [6] and in [12] was “inactive” each time. Besides, the Potency result in assay [7], in assay [8], in assay [9] and in [11] was “inactive” throughout.
`CC(C)(C)NCC(O)COc1cccc2c1C[C@H](O)[C@H](O)C2` (stereo partly specified): the molecule was called inactive in assay [1]. Also, the Potency result in assay [2], in assay [3], in assay [4], in [5], in assay [6] and in assay [10] was “inactive” each time. The Potency entry in assay [7], in assay [9] and in assay [11] was “inactive” throughout.
Consider `Cc1cccc(C)c1NC(=O)c1ccccc1C(=O)O`, for which the call in [1] was inactive. Further, the Potency entry in assay [2], in [3], in [4], in assay [5], in assay [6] and in assay [12] was “inactive” throughout. Also, the Potency entry in assay [7], in [8], in assay [9] and in assay [11] was “inactive” throughout.
`CC(C)[N+](C)(C)CC(O)COc1cccc2ccccc12` (stereo unspecified): the call in assay [1] was inactive. Further, the Potency entry in assay [2], in assay [3], in assay [4], in [5], in assay [6] and in assay [12] was “inactive” in each case. The Potency result in assay [9] and in assay [11] was “inactive” throughout.
In the case of `CCCN(CCC)S(=O)(=O)c1ccc(C(=O)O)cc1`, the molecule was classed as inactive in assay [1]. Besides, the Potency result in [2], in assay [3], in [4], in assay [5], in [6] and in assay [10] was “inactive” each time. Also, the Potency result in assay [7], in assay [8], in assay [9] and in assay [11] was “inactive” throughout.
Regarding `Cc1c[nH]c2ccccc12`, the molecule was classed as inactive in assay [1]. For the same molecule, the Potency entry in assay [2], in [3], in assay [4], in [5], in [6] and in assay [10] was “inactive” each time. Besides, the Potency entry in assay [7] and in assay [9] was “inactive” throughout.
For the molecule `O=S(c1cc(Cl)cc(Cl)c1O)c1cc(Cl)cc(Cl)c1O`, in [1], the call was inactive. Moreover, the Potency result in assay [2], in assay [3], in assay [4], in [5], in [6] and in assay [12] was “inactive” throughout. For the same molecule, the Potency entry in assay [7] and in assay [9] was “inactive” each time.
As for `Cc1cccc(C)c1NC(=O)CN1CCCCCC1`, the molecule was classed as inactive in assay [1]. Also, the Potency entry in assay [2], in assay [3], in [4], in assay [5], in [6] and in [10] was “inactive” in each case. Further, the Potency entry in assay [7], in assay [8], in [9] and in assay [11] was “inactive” throughout.
Turning to `COc1ccc2c(c1)c1c3n2CCN(C)C3=NCC1`, the outcome in assay [1] was inactive. Further, the Potency entry in [2], in assay [3], in assay [4], in assay [5], in assay [6] and in assay [10] was “inactive” in each case. The Potency entry in [7], in assay [8], in assay [9] and in assay [11] was “inactive” in each case.
Consider `Nc1nc(-c2ccccc2)c(Br)c(=O)[nH]1`, for which the molecule was classed as inactive in [1]. For the same molecule, the Potency entry in assay [2], in assay [3], in [4], in assay [5], in [6] and in assay [12] was “inactive” each time. The Potency entry in [7], in assay [9] and in [11] was “inactive” each time.
As to `CN1CCC[C@@H]1CCO[C@](C)(c1ccccc1)c1ccc(Cl)cc1`, the molecule was classed as inactive in [1]. For the same molecule, the Potency result in assay [2], in assay [3], in assay [4], in [5] and in assay [6] was “inactive” throughout. Moreover, the Potency in [10] was 21.1 µM (active).
Regarding `O=C(c1ccc(F)cc1)C1CCN(CCn2c(=S)[nH]c3ccccc3c2=O)CC1`, the molecule was classed as inactive in assay [1]. For the same molecule, the Potency result in [2], in assay [3], in [4], in [5], in assay [6] and in [12] was “inactive” in each case. Besides, the Potency entry in assay [8] and in assay [11] was “inactive” in each case. Further, in assay [7], the Potency was 16.8 µM (active).
For the molecule `CN(C)C(=O)Nc1ccc(Cl)c(Cl)c1`, the result in assay [1] was inactive. For the same molecule, the Potency result in assay [2], in [3], in assay [4], in [5], in [6] and in assay [10] was “inactive” each time. The Potency result in assay [7] and in assay [11] was “inactive” in each case.
With `Nc1ccc(S(=O)(=O)NCc2ccccc2)cc1`, in assay [1], the outcome was inactive. For the same molecule, the Potency result in assay [2], in assay [3], in assay [4], in [5], in assay [6] and in [12] was “inactive” throughout. Besides, the Potency result in assay [7], in [8], in assay [9] and in assay [11] was “inactive” each time.
As for `NC(=O)n1c(O)c(C(=O)c2cccs2)c2cc(Cl)ccc21`, in assay [1], the call was inactive. Besides, the Potency entry in assay [2], in assay [3], in [4], in assay [5] and in assay [6] was “inactive” in each case. The values for the Potency in assay [10] and in [11] were 15 µM (active) and 16.8 µM (active), respectively.

The values above are taken from PubChem BioAssay (NCATS).
